In experiment [1] the test system is Tov112D. Kind of experiment: Primary qHTS to identify gynecologic anti-cancer compounds using libraries of approved drugs and bioactive compounds (AID 1345084). Also: nearly all actives have a fitted effect of over 55% in size. Also: potency is read from the fitted curve at half-maximal effect. To be noted: Gynecologic cancer cell panel viability, ATPlite luminescence, 48 h; series mostly up to 57.5 µM. Put shortly: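 Measured: luminescence after ATPlite addition (15 min, RT). Exposure: 48 h, 37 C, 5% CO2.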
(qHTS replaces the single test concentration by a dilution series.)

Experiment [2] can be described thus: Drug repurposing screens with cells derived from glioblastoma tumor samples (AID 1345199). Also: potency is read from the fitted curve at half-maximal effect. As to activity, negative = cell killing: % is scaled to controls: 0 for no effect and ±100 for the full control effect. As to all read-outs here: nearly all actives have a fitted effect of over 40% in size. Conditions: GBM patient neurospheres viability, ATP luminescence, 48 h; for Potency: tumour line A. Put shortly: (§1)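 Primary testing used CD133+ neurospheres from four GBM patients, seven concentrations, 48 h exposure and ATP-based viability; confirmation added three slower-growing patient lines.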

Experiment [3] deals with astro. The experiment is described as above. To be noted: viability, ATP luminescence, 48 h; series mostly up to 45.9 µM. A digest of the protocol:
as §1

The target of experiment [4] is Nuclear receptor subfamily 1 group I member 2 (Rattus norvegicus) (UniProt Q9R1A7). Put plainly: qHTS assay for small molecule activators of the rat pregnane X receptor (rPXR) signaling pathway (AID 651751; call rule not given here; also: 0% is about no effect). To be noted: rPXR reporter cells, luciferase (One-Glo), 24 h.
Nuclear receptor subfamily 1 group I member 2 (Rattus norvegicus), sequence (Q9R1A7 whole entry, looked up): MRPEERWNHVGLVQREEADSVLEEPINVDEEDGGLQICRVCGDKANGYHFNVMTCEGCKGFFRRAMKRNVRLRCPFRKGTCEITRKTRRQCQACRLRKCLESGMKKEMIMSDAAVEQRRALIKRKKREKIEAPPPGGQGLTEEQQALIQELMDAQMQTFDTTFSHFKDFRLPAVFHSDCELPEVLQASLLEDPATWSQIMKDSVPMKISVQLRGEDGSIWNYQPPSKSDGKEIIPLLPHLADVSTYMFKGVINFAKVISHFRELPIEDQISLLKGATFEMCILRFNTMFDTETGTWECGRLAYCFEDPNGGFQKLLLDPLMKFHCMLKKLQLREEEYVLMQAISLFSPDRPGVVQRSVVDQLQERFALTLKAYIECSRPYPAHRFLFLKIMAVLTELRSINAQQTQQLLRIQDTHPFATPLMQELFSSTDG
Setting [5] is: at 45.9 µM (top of the series), tumour line B.
Where [6] appears, read: at 45.9 µM (top of the series), tumour line D.

SMILES strings stand for the structures. “And” between values parts separate entries of the source, which are not always exact repeats. Equal values may be shown once. Unmarked numbers belong to inactive results. Results filed as inconclusive are left out. Some structures have more than one record in an assay (separate samples or runs), and their calls can disagree. The source made the active and inactive calls. Unless noted, calls follow the shape of the dose curve; as a rule, active = well fitted curve in the direction sought with a large enough effect; inconclusive = small, poorly fitted or top-dose-only effect, or another doubt; inactive = no such curve, though single readings can be large; an effect the other way counts as inactive or inconclusive.

Turning to `COc1cc(C(=O)N2CCCCCCC2)cc(OC)c1OC`, the Potency result in experiment [1] and in experiment [3] was “inactive” each time. Also, the activity, negative = cell killing was -16.1% in experiment [2] (setting [5]) and -20.1% in experiment [2] (setting [6]).
Turning to `C#C[C@]1(OC(C)=O)CC[C@H]2[C@@H]3CCC4=C/C(=N/O)CC[C@@H]4[C@H]3CC[C@@]21CC`, the activity, negative = cell killing in experiment [2] (at 46.1 µM (top of the series), tumour line C) is -21.9%. In addition, the Potency in experiment [2] was 8.91 µM (active).
`O=C(N/N=C/c1ccc([N+](=O)[O-])o1)c1ccc(O)cc1`: the Potency result in experiment [3] is “inactive”.
Consider `CC(C)Nc1cccnc1N1CCN(C(=O)c2cc3cc(NS(C)(=O)=O)ccc3[nH]2)CC1`, for which the Potency result in experiment [1] and in experiment [3] was “inactive” each time. Further, the activity, negative = cell killing in experiment [2] (setting [5]) was -14.1%; in experiment [2] (setting [6]), 0.603%.
For `CCN1/C(=C/C=C/c2sc3ccccc3[n+]2CC)Sc2ccccc21`, the figures for the Potency in experiment [1] and in experiment [3] were 3.16 µM (active) and 11.2 µM (active), respectively.
The matching figures for `Nc1nc(Cl)nc2c1ncn2[C@@H]1O[C@H](CO)[C@@H](O)[C@@H]1F`: 0.316 µM (active) and 10 µM (active).
For `C[N+]1(CC2COC(c3ccccc3)(C3CCCCC3)O2)CCCCC1` (configuration not stated), the Potency result in experiment [1] and in experiment [3] was “inactive” each time.
For `O=C(NCCc1c[nH]c2ccccc12)c1cccnc1`, the Potency entry in experiment [1] and in experiment [3] was “inactive” each time. Further, the activity, negative = cell killing in experiment [2] (setting [5]) was -17.4%.
For the molecule `CCCCCCCCCCCCOCCOCCOCCOCCOCCOCCOCCOCCOCCO`, the Potency result in experiment [1] is “inactive”. Moreover, the Potency in experiment [3] was 3.16 µM (active).
With `CC1(COc2ccc(CC3SC(=O)NC3=O)cc2)CCCCC1` (configuration not stated), the Potency entry in experiment [1] was “inactive”. For the same molecule, the max response in experiment [4] is 13.5%.
Turning to `NC(N)=NCc1cccc(I)c1`, the activity, negative = cell killing in experiment [2] (setting [5]) is -24.3% and -14.8%. Further, the Potency in experiment [2] is 12.6 µM (active). The Potency entry in experiment [3] was “inactive”.

(Values after PubChem BioAssay (NCATS).)
